Source: PubChem BioAssay (National Center for Advancing Translational Sciences (NCATS))
Hits are enriched below; roughly 8.8% of the tested compounds scored in any of these assays.
KB-3-1 cytotox = kills parental KB-3-1 adenocarcinoma cells | AID 1347075 | actives 1.4% (n = 400,000) | Potency, µM (doses to about 46.1 µM), hits mostly cytotoxic | KB-3-1 viability, CellTiter-Glo ATP luminescence, 72 h; further: potency means the concentration at half of the fitted maximal effect; nearly all actives have a fitted effect of over 60% in size
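Cytotoxicity measured as CellTiter-Glo luminescence after 72 h at 37 C. Compound titrations were pinned onto drug-naive KB-3-1 parental adenocarcinoma cells grown in DMEM with 10% FBS, and normalized data fitted to concentration-response curves.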
HT1080NT lethal = kills 2HG-producing HT-1080-NT fibrosarcoma cells | HT-1080-NT fibrosarcoma viability, CellTiter-Glo ATP luminescence, 48 h | Potency, µM (top dose mostly 46.1 µM), for inactives: top-dose activity, negative = less viability, most hits filed as cytotoxic | actives 1.6% (n = 360,000);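 further: NT is the 2HG producing partner of a matched IDH1 knockdown line; potency means the concentration at half of the fitted maximal effect; 0% = DMSO-treated cells and -100% = media-only wells without cells; nearly all actives have a fitted effect of over 55% in size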
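HT-1080-NT fibrosarcoma cells (2HG-overproducing), 750 cells/well in RPMI with 5% FBS, dosed after 2 h and incubated 48 h at 37C. CellTiter-Glo luminescence normalized to DMSO and no-cell wells; concentration-response curves fitted and classed.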
KB-V1 MDR tox = kills drug-selected multidrug resistant KB-V1 cells; Potency, µM (highest dose often 46.1 µM), hits mostly cytotoxic; AID 1347076; actives 3.4% (n = 400,000); KB-V1 MDR cells viability, CellTiter-Glo, 72 h; further: potency means the concentration at half of the fitted maximal effect; nearly all actives have a fitted effect of over 60% in size
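Cytotoxicity toward P-gp-expressing KB-V1 cells was determined as loss of CellTiter-Glo luminescence after 72 h at 37 degrees C. Compounds were tested in quantitative HTS format across a concentration range, with curves fitted to normalized data.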
IL-1B inflam inh = inflammasome signaling inhibition, IL-1 beta readout; THP-1 LPS/ATP IL-1B secretion, AlphaLISA, 16 h; hits give low values; activity change, % at 57.5 µM; actives 4.7% (n = 360,000); in the data active means activity change below about -50%; inconclusive means mostly about -30% to -49%
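Secreted IL-1B measured by AlphaLISA bead assay after 16 h compound exposure of THP-1 cells; compounds (final up to 57.5 uM) added 1 h before LPS (250 ng/mL) and ATP (1.25 mM) stimulation; lower signal means less secretion.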
HT1080 IDH1KD tx = toxicity to HT-1080 IDH1 knockdown cells (counter line); HT-1080 IDH1 knockdown viability, ATP luminescence, 48 h; Potency, µM (top dose mostly 46.1 µM), for the others: top-dose activity, negative = toxicity, hits mostly cytotoxic; actives 2% (n = 360,000);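 further: potency means the concentration at half of the fitted maximal effect; 0% = DMSO wells and -100% = cell-free medium wells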
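% activity derives from luminescence (CellTiter-Glo), normalised to DMSO and no-cell wells. HT-1080-IDH1KD cells, 750/well, had 48 h compound exposure at 37 °C.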
The depositor's hits bear a star; i = inactive; ? = inconclusive; . = not tested or not shown. Unless noted, the call rests on the fitted dose curve; in most records, active means well fitted curve in the direction sought with a large enough effect; inconclusive means small, poorly fitted or top-dose-only effect, or another doubt; inactive means no such curve, though single readings can be large; an effect the other way counts as inactive or inconclusive. Unless noted, on the % scale 0 is the no-effect control and ±100 the full control effect.

SMILES | KB-3-1 cytotox | HT1080NT lethal | KB-V1 MDR tox | IL-1B inflam inh | HT1080 IDH1KD tx
CCOc1ccc(NC(=O)CSc2nnc3c(n2)[nH]c2ccc(S(=O)(=O)N(C)C)cc23)cc1 | . | -1% | . | . | -6%
Cc1nn(C)c2ncc(C(=O)c3cc(F)ccc3O)cc12 | i | -2% | i | -17 | -8%
CC1CN(S(=O)(=O)c2cccc(C(=O)NCC(c3cccs3)N3CCOCC3)c2)CC(C)O1 (configuration not stated) | i | 1% | i | 39 | 5%
Cc1ccc(-c2csc(N3C(=N)SCC3=O)n2)cc1 | i | 24% | i | 23 | ?
CCC(=O)OCCNc1cc(Sc2nc3ccccc3s2)c2nonc2c1[N+](=O)[O-] | i | -58% | i | -14 | 2.8µM*
O=C(N/N=C/c1ccc([N+](=O)[O-])o1)c1ccc(NS(=O)(=O)c2cccs2)cc1 | ? | ? | ? | -54* | 23µM*
CC(C)C(=O)Nc1ccc2nc(SCCOc3ccccc3)sc2c1 | i | . | i | . | .
CCc1ccc(NC(=S)NC(=O)c2c(-c3ccccc3Cl)noc2C)cc1 | i | -8% | i | -51* | -1%
CC(C)Oc1ccc(S(=O)(=O)N2CCCCC2)cc1NC(=O)C1=NN(c2ccccc2)C(=O)CC1 | i | 4% | i | 27 | 4%
COc1ccc(C)cc1NC(=O)C1CCCN1C(=O)OCc1ccccc1 (configuration not stated) | i | 3% | i | 2 | -1%
CC/C(=N\NC(=O)c1c[nH]c2ccccc12)c1cccs1 | i | -6% | 16µM* | 14 | -7%
COC(=O)c1cc(Cl)ccc1NC(=O)Cn1c(C)cc(C)c(C#N)c1=O | i | . | i | . | .
CCN1C(=O)[C@H]2[C@@H](c3ccc(C)cc3)N[C@]3(CCCN(Cc4ccc(Cl)cc4)C3=O)[C@H]2C1=O | i | 4% | i | 14 | -1%
COC(=O)C[C@@H]1CC[C@H](NC(=O)Nc2ccc(F)cc2)[C@@H](CO)O1 | i | 15% | i | 7 | 14%
CC1CCCCC1NC(=O)COC(=O)c1ccc2c(c1Cl)C(=O)c1ccccc1C2=O (configuration not stated) | i | 25% | i | 19 | 23%
Cc1ccc(S(=O)(=O)NCCC(=O)Nc2nnc(C)s2)cc1 | i | 2% | i | 21 | -6%
COc1cc(/C=N/NC(=O)c2cccc(NC(=O)c3ccccc3)c2)ccc1O | i | -6% | i | ? | 0%
Cc1ccccc1-n1c(C)nnc1SCC(=O)N1CCc2ccccc2C1 | i | 1% | 6.5µM* | 1 | 0%
COc1ccc(CC(=O)Nc2sc3c(c2C(N)=O)CCCC3)cc1OC | ? | -8% | 13µM* | -2 | 0%
CN(Cc1nc(Cc2ccccc2F)no1)Cc1cccc2ncccc12 | i | -28% | ? | -108* | -30%
CCN(CC)c1ccc2c(c1)OC(N)=C(C#N)C2c1cccnc1 (configuration not stated) | 0.041µM* | ? | 0.29µM* | -101* | 0.23µM*
Cc1ccc2nc(CSc3nnc(-c4ccco4)n3-c3ccccc3)cc(=O)n2c1 | i | -1% | 10µM* | -11 | -9%
C/C(CC(=O)Nc1ccc(Cl)c(C(F)(F)F)c1)=N\NC(=O)c1cc2ccccc2cc1O | ? | ? | ? | 18 | 16µM*
CCCSc1nc2cc(OC)c(OC)cc2c(=N)n1CCCN1CCOCC1 | i | 15µM* | ? | -52* | ?
Cc1cccnc1CN1CCN(C(=O)c2cc(COc3ccc4ncccc4c3)on2)CC1 | ? | -6% | 6.5µM* | -24 | ?
SMILES | KB-3-1 cytotox | HT1080NT lethal | KB-V1 MDR tox | IL-1B inflam inh | HT1080 IDH1KD tx
CCOC(=O)NC(=O)/C(C#N)=N/Nc1c(F)cccc1F | i | 9% | ? | 15 | 10%
CSc1nc2ccccc2cc1/C=C(\C#N)c1cccc(C)c1 | 15µM* | ? | 15µM* | -1 | 5.2µM*
CC(C)(C)CN1CCNC[C@H]1Cc1ccc(O)cc1 | i | 1% | i | -24 | 0%
Cc1cc(/C=N/NC(=O)c2cccc([N+](=O)[O-])c2)c(C)n1-c1ccccc1 | i | -8% | ? | -80* | -17%
O=C(c1ccco1)N1CCC(n2nnc3ccccc32)CC1 | i | ? | 13µM* | 11 | -2%
Cc1ccc(C(=O)Nc2sc3c(c2C(=O)O)CCCCC3)o1 | 16µM* | 21µM* | ? | 0 | 18µM*
Cc1ccc(N(CC(=O)NCC2CCCO2)C(=O)CCC(=O)Nc2nccs2)cc1 (configuration not stated) | i | 8% | i | 12 | -1%
CCOc1ccc(N=C(NN)c2ccc3ccccc3n2)cc1 | i | -12% | i | 35 | -10%
CCOC(=O)c1oc2ccccc2c1NC(=O)COc1cccc(OC)c1 | i | 2% | i | 47 | 1%
CC(C)Cc1nc2oc3c(NCCCN4CCOCC4)ncnc3c2c2c1CCC2 | ? | 8% | i | -59* | -4%
COc1ccc(-c2cnc(N)nc2-c2ccc(OC)cc2O)cc1 | i | 1% | i | -73* | -15%
CCOC(=O)c1cnc2c(ccc3ccccc32)c1Nc1ccccc1OCC | i | . | i | . | .
O=C(CCCn1c(SCc2cccc(F)c2)nc2ccccc2c1=O)NCC1CCCO1 (configuration not stated) | i | 3% | i | -79* | 1%
CC(=O)n1cc(N(C(=O)CCl)c2ccc([N+](=O)[O-])cc2)c2ccccc21 | ? | 23µM* | ? | -101* | ?
O=C(NC1CCCC1)N[C@@H]1C=C[C@@H](CC(=O)N2CCOCC2)O[C@@H]1CO | i | 24% | i | 5 | 20%
Cc1cccc(CNC(=O)Cc2ccc(NC(=O)N3CCCCc4ccccc43)cc2)c1 | i | . | i | . | .
COc1ccc(C(=O)/C=C/c2ccccc2F)c(OC(=O)c2ccc([N+](=O)[O-])cc2)c1 | ? | -5% | ? | -101* | -29%
CCOc1ccc(-n2c(CCC(=O)O)ccc2-c2ccc(Br)cc2)cc1 | i | . | i | . | .
